# Data reported in PubChem BioAssay (NCI).
# Compounds without any hit were thinned out: in the full panel of roughly 79,000, 15% have a hit. Unmarked numbers belong to inactive results. Active and inactive are the calls of the source. Cut-off read from the data, not from the text of the source: active = growth inhibition above about 70%; inactive = the rest.
# Columns and labels:
# [1] = NCI Yeast Anticancer Drug Screen. Data for the rad50 strain (AID 155);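 note: 0% = growth of vehicle-only cultures of the same strain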; details: S. cerevisiae rad50 strain growth inhibition, active compounds read high
# Outline: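 Genetically altered yeast (DNA repair pathway); compound treatment; growth inhibition vs vehicle ctrl.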
# [2] = NCI Yeast Anticancer Drug Screen. Data for the mec2-1 strain (AID 157); details: S. cerevisiae mec2-1 strain, active compounds read high
# Outline: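 Readout is yeast growth inhibition, normalised to vehicle-treated controls, in the mec2-1 strain exposed to compound.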
# [3] = NCI Yeast Anticancer Drug Screen. Data for the sgs1 mgt1 strain (AID 161);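 note: 0% = growth of cultures given vehicle only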; details: S. cerevisiae sgs1 mgt1 strain, active compounds read high
# Outline: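 Growth of a repair-deficient yeast mutant was monitored after compound treatment and expressed as inhibition relative to vehicle-treated cultures.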
# [4] = NCI Yeast Anticancer Drug Screen. Data for the cln2 rad14 strain (AID 165);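 note: 0% = growth equal to vehicle treated cultures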; details: S. cerevisiae cln2 rad14 strain, active compounds read high
# Outline: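 Relative to vehicle controls, growth inhibition of compound-treated cln2 rad14 yeast was recorded.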
# [5] = NCI Yeast Anticancer Drug Screen. Data for the bub3 strain (AID 167); details: S. cerevisiae bub3 mutant strain, active compounds read high
# Outline: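 Yeast carrying a defined mutation is treated with each compound, and growth is compared with that of vehicle-exposed cells to give inhibition.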
# [6] = NCI Yeast Anticancer Drug Screen. Data for the mlh1 rad18 strain (AID 175); details: S. cerevisiae mlh1 rad18 strain growth inhibition, active compounds read high
# Outline: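 Test agents were incubated with a yeast strain of defined genotype (DNA damage repair defect). Inhibition of growth was derived by comparison with vehicle-exposed cultures.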
# [7] = at 5.0 µM (retest, dose inferred, filed as 0.5)
# [8] = at 50.0 µM (retest, dose inferred, filed as 5.0)
SMILES,"growth inhibition [1, 7]","growth inhibition [1, 8]",growth inhibition ([1]; at 50.0 µM),"growth inhibition [2, 7]","growth inhibition [2, 8]",growth inhibition ([2]; at 50.0 µM),"growth inhibition [3, 7]","growth inhibition [3, 8]",growth inhibition ([3]; at 50.0 µM),"growth inhibition [4, 7]","growth inhibition [4, 8]",growth inhibition ([4]; at 50.0 µM),"growth inhibition [5, 7]","growth inhibition [5, 8]",growth inhibition ([5]; at 50.0 µM),"growth inhibition [6, 7]","growth inhibition [6, 8]",growth inhibition ([6]; at 50.0 µM)
Oc1ccc(C(O)(c2ccccc2)c2ccccc2)c2ccccc12,45%,94% (active),98.2% (active),12%,98% (active),97.9% (active),59%,93% (active),98.5% (active),28%,67%,97.2% (active),7%,43%,98% (active),20%,96% (active),97.5% (active)
CC1OC(Oc2c(-c3ccc(O)c(O)c3O)oc3cc(O)ccc3c2=O)C(O)C(O)C1O (configuration not stated),-4%,-2%,14.4%,-10%,-5%,9.6%,-5%,8%,17.6%,3%,-6%,2.9%,-3%,-3%,-12.7%,-5%,-8%,27.8%
O=S1(=O)CCc2ccccc2C(Br)C1Br (configuration not stated),13%,98% (active),100% (active),7%,99% (active),99.6% (active),15%,12%,99.5% (active),17%,99% (active),98.3% (active),-6%,99% (active),98.2% (active),10%,99% (active),99.3% (active)
CNC(=O)OCc1c(COC(=O)NC)c2n(c1C)-c1ccccc1CCC2,23%,35%,85.8% (active),11%,70% (active),89.6% (active),38%,75% (active),90% (active),38%,56%,88.9% (active),50%,77% (active),87.5% (active),15%,43%,87.6% (active)
O=[N+]([O-])c1cccc(C=Nc2ccccc2O)c1,22%,34%,63.1%,12%,31%,41.8%,13%,35%,52.7%,-4%,7%,17.6%,23%,82% (active),76% (active),24%,48%,70.8% (active)
Cc1c[nH]c2nc(C)n(-c3ccccc3)c(=N)c12,-1%,2%,6.1%,1%,-3%,16.5%,-3%,3%,2.5%,2%,-8%,38%,-3%,-3%,-6.85%,-2%,-2%,8.65%
Nc1c(C(=O)Nc2ccccc2)[n+]([O-])c2ccccc2[n+]1[O-],-2%,73% (active),98.2% (active),-3%,60%,97.7% (active),1%,88% (active),98% (active),-8%,78% (active),97.2% (active),-4%,90% (active),98.7% (active),-4%,91% (active),98.2% (active)
O.O.O=Cc1cc(Br)cc(Br)c1O.O=Cc1cc(Br)cc(Br)c1O.[Co],58%,99% (active),99.2% (active),25%,99% (active),96.7% (active),37%,89% (active),99% (active),15%,99% (active),89.5% (active),53%,99% (active),90.5% (active),79% (active),99% (active),99.2% (active)
CCCCN(CCCC)CC(O)c1cc(-c2ccc(Cl)cc2)nc2c(C)cccc12 (configuration not stated),0%,94% (active),98% (active),2%,95% (active),97.3% (active),19%,96% (active),98.4% (active),-4%,91% (active),95.8% (active),-7%,94% (active),89.8% (active),7%,95% (active),95.9% (active)
O=C(Nc1ccccc1C(=O)NC(=O)c1ccccc1NC(=O)c1ccccc1)c1ccccc1,-4%,99% (active),58.9%,10%,99% (active),57.5%,-2%,99% (active),54.8%,4%,99% (active),40.8%,-1%,99% (active),46.1%,5%,99% (active),63.5%
CC(=O)OC1CCC2(C)C(CCC3C2CCC2(C)C4CCC32OC(=O)C4CC(=O)O)C1 (configuration not stated),3%,36%,86.6% (active),-32%,48%,89.5% (active),-12%,13%,89.5% (active),7%,49%,90.5% (active),-2%,49%,73% (active),10%,65%,93.5% (active)
CC(=O)Oc1c(C)cc(C)cc1Cc1cc(C(C)=O)cc(Cc2cc(C)cc(C)c2OC(C)=O)c1OC(C)=O,30%,91% (active),94.5% (active),17%,88% (active),93.2% (active),47%,91% (active),95.6% (active),28%,88% (active),97% (active),22%,87% (active),94.3% (active),46%,91% (active),92.5% (active)
COc1ccc(-c2c3c(cc4cc5c(cc24)OCO5)C(=O)OC3)cc1OC,26%,96% (active),92.5% (active),30%,96% (active),93.9% (active),57%,96% (active),93.7% (active),16%,87% (active),92.3% (active),51%,97% (active),92.3% (active),62%,96% (active),78.8% (active)
Nc1ncnc2nc(SCCO)[nH]c12,-1%,-2%,9.4%,4%,0%,-4.9%,-1%,-4%,12.9%,0%,-5%,31.4%,3%,-2%,9.15%,-2%,-3%,39.1%
